Measured values reported in ChEMBL document CHEMBL3988442, “University of Dundee, Small-Polar-MMV Screening Library” (2021).
Among all 66,000 compounds or so, about 960 (1.5%) showed an effect of 50% or more. Shown is part of a subset that was picked to be rich in strong results.

Test system: Trypanosoma brucei
Experiment: Trypanosoma brucei 72 hour study
Type: functional, organism-based
Design: scale not given: in the data most compounds retested in dose-response had high values

Structure (SMILES): Cc1nc2c(c(NCc3nc4ccccc4s3)n1)CCNCC2
- Percent Effect (30.3 µM, […]): 53.81%

Structure (SMILES): Cc1nc(CNc2nc(-c3ccco3)nc3c2CCNCC3)n[nH]1
- Percent Effect (30 µM, 30.03 µM): 14.93%

Structure (SMILES): Cc1nc2c(c(NCc3cc4ccccc4s3)n1)CCNCC2
- Percent Effect (30.3 µM, […]): 99.88%

Structure (SMILES): Cc1nc2c(c(NCc3ccc(-c4ccccn4)s3)n1)CCNCC2
- Percent Effect (30.3 µM, […]): 42.43%

Structure (SMILES): Cc1nc2c(c(NCC(O)c3ccccc3Cl)n1)CCNCC2 (configuration not stated)
- Percent Effect (30 µM, 30.03 µM): -31.73%

Structure (SMILES): Cc1nc2c(c(NCC3Cc4ccccc4CN3C)n1)CCNCC2 (configuration not stated)
- Percent Effect (30.3 µM, […]): 15.13%

Structure (SMILES): CC(C)CN1CCO[C@H]2CCN(c3cnccn3)CC[C@@H]21.O=C(O)C(F)(F)F
- Percent Effect (30.3 µM, […]): -43.11%

Structure (SMILES): CCCS(=O)(=O)N1C[C@H]2C[C@H](C(=O)N3CCCC3)[C@@H](C1)O2
- Percent Effect (30.3 µM, […]): -3.417%

Structure (SMILES): Cc1occc1C(=O)N1C[C@@H]2OCCN(C(C)C)[C@@H]2C1.O=C(O)C(F)(F)F
- Percent Effect (30 µM, 30.03 µM): 5.268%

Structure (SMILES): CS(=O)(=O)N1CCN(CC(O)COc2ccc(Cl)cc2)CC1 (configuration not stated)
- Percent Effect (10 µM): -47.15%

Structure (SMILES): Cc1csc(CN2CCC[C@]3(C[C@@H](OCC4CC4)CO3)C2)n1.O=C(O)C(F)(F)F
- Percent Effect (30 µM, 30.03 µM): -17.53%

Structure (SMILES): Cc1cc(F)ccc1CN1CCCC(O)(CN2CCCC2)C1 (configuration not stated)
- Percent Effect (30.3 µM, […]): 54.93%

Structure (SMILES): OC1(CN2CCCC2)CCCN(Cc2ccc(F)cc2Cl)C1 (configuration not stated)
- Percent Effect (30 µM, 30.03 µM): -4.937%

Structure (SMILES): Cc1cc(F)ccc1CN1CCC(O)(CN2CCCCC2)C1 (configuration not stated)
- Percent Effect (30 µM, 30.03 µM): -52.45%

Structure (SMILES): CN(C)CCN(Cc1ccccn1)Cc1ccnn1C1CCCCO1.O=C(O)CC(O)(CC(=O)O)C(=O)O (configuration not stated)
- Percent Effect (30.3 µM, […]): -14.13%

Structure (SMILES): Cn1nnc2c1C(COCC1CC1)CN(Cc1ccoc1)C2.O=C(O)C(F)(F)F (configuration not stated)
- Percent Effect (30 µM, 30.03 µM): 5.795%

Structure (SMILES): CNc1cc(C)nc(N2Cc3cnn(Cc4ccc(F)cc4)c3C2)n1
- Percent Effect (30 µM, 30.03 µM): 98.86%

Structure (SMILES): Cc1ccnc(N2Cc3cnn(Cc4ccc(F)cc4)c3C2)n1
- Percent Effect (30 µM, 30.03 µM): -9.847%

Structure (SMILES): CCNc1ccnc(N2Cc3cnn(Cc4ccc(F)cc4)c3C2)n1
- Percent Effect (30 µM, 30.03 µM): 57.35%

Structure (SMILES): Fc1ccc(Cn2ncc3c2CN(c2ncccn2)C3)cc1
- Percent Effect (30 µM, 30.03 µM): 2.324%

Structure (SMILES): Cc1cc(C)nc(N2Cc3cnn(Cc4ccc(F)cc4)c3C2)n1
- Percent Effect (30 µM, 30.03 µM): 3.465%

Structure (SMILES): Cc1nc(N2Cc3cnn(Cc4ccc(F)cc4)c3C2)no1
- Percent Effect (30 µM, 30.03 µM): 12.66%

Structure (SMILES): CC(C)c1nn(C)c(Cl)c1CNCc1ccc(N(C)C)nc1.Cl
- Percent Effect (30.3 µM, […]): 12.78%

Structure (SMILES): CC(C)CN1CCC2(CCN(Cc3ccc(F)cc3)CC2)C1=O.O=C(O)C(F)(F)F
- Percent Effect (30.3 µM, […]): 15.86%

Structure (SMILES): Cc1nccc(C2CCCCN2Cc2cccc(F)c2)n1 (configuration not stated)
- Percent Effect (30.3 µM, […]): -5.435%

Structure (SMILES): Cc1cccc(CN2CCCCC2c2n[nH]cc2-c2cc(C)no2)c1.Cl (configuration not stated)
- Percent Effect (30.3 µM, […]): 54.66%

Structure (SMILES): Cc1cccc(CN2CCCC2c2cccc(CCC(=O)O)n2)c1 (configuration not stated)
- Percent Effect (30.3 µM, […]): -27.55%

Structure (SMILES): Cc1cccc(CN2CCCC2c2cccc(Nc3nccs3)n2)c1 (configuration not stated)
- Percent Effect (30.3 µM, […]): 33.44%

Structure (SMILES): Cc1cc(C2CCCN2Cc2cc(-c3ccco3)on2)on1 (configuration not stated)
- Percent Effect (30 µM, 30.03 µM): -36.29%

Structure (SMILES): Cc1nc(C2CN(Cc3ccccc3C)CCO2)no1 (configuration not stated)
- Percent Effect (30.3 µM, […]): -23.18%

Structure (SMILES): CN(CC1(O)CCCN(c2ccccn2)C1)C(=O)CCc1cccs1 (configuration not stated)
- Percent Effect (30.3 µM, […]): 19.98%

Structure (SMILES): Cc1ccc(CN(CCCN2CCOCC2)Cc2cnn(C)c2)o1.O=C(O)CC(O)(CC(=O)O)C(=O)O
- Percent Effect (30.3 µM, […]): -8.498%

Structure (SMILES): CCC(CN1CCCC1)n1cncc1-c1cnn(-c2ccccc2)c1.Cl (configuration not stated)
- Percent Effect (30.3 µM, […]): -6.567%

Structure (SMILES): CCCC(=O)N(CCCN1CCOCC1)c1nc2c(C)c(C)ccc2s1.Cl
- Percent Effect (30.3 µM, […]): 27.33%

Structure (SMILES): COC(=O)Cn1c(=O)nc2n1C(=O)N(c1cccc(Cl)c1)C2
- Percent Effect (30 µM, 30.03 µM): -8.775%

Structure (SMILES): CN(CC(=O)NCC(F)(F)F)C(=O)c1ccc(C(=O)OC(C)(C)C)cc1
- Percent Effect (30 µM, 30.03 µM): 14.69%

Structure (SMILES): COCCN1CCC(CNC(=O)CCc2cc(F)ccc2F)C1 (configuration not stated)
- Percent Effect (30 µM, 30.03 µM): -4.617%

Structure (SMILES): CC(c1cn2ncsc2n1)N1Cc2ncccc2C1=O (configuration not stated)
- Percent Effect (30.3 µM, […]): 6.941%

Structure (SMILES): Cn1cc(CN2CCC3(CCN(c4cnn(C)c4)C3=O)C2)cn1.O=C(O)C(F)(F)F (configuration not stated)
- Percent Effect (30 µM, 30.03 µM): -6.498%

Structure (SMILES): FC1(F)CCN(Cc2ccccn2)CC12CCN(c1cnccn1)C2.O=C(O)C(F)(F)F.O=C(O)C(F)(F)F.O=C(O)C(F)(F)F (configuration not stated)
- Percent Effect (30.3 µM, […]): -80.37%

Structure (SMILES): Cc1ccc(CNCc2c[nH]nc2C(C)(C)C)c(OC2CCOC2)c1 (configuration not stated)
- Percent Effect (30 µM, 30.03 µM): -38.61%

Structure (SMILES): Cc1c(CN2CC[C@@H](N3CCC(O)CC3)[C@H](O)C2)[nH]c2ccc(Cl)cc12
- Percent Effect (30 µM, 30.03 µM): -14.51%

Structure (SMILES): COCCO[C@H]1CCN(C(=O)NC2CC2)[C@H]1Cc1cnn(C)c1
- Percent Effect (30 µM, 30.03 µM): -38.19%

Structure (SMILES): Cc1nc(CN2CCCC(CCc3ccccc3C(F)(F)F)C2)co1 (configuration not stated)
- Percent Effect (30.3 µM, […]): 52.02%

Structure (SMILES): Cc1ccc(Cl)c(CN2CCC(c3nccn3C(C)C)CC2)c1F
- Percent Effect (30 µM, 30.03 µM): 104.1%

Structure (SMILES): COc1cc(C(=O)NC(C)c2cccs2)cc2c1OCCO2 (configuration not stated)
- Percent Effect (30.3 µM, […]): 6.204%

Structure (SMILES): CCn1ncc(-c2cc(C(F)F)nc3sc(C(N)=O)c(N)c23)c1C
- Percent Effect (30 µM, 30.03 µM): 26.92%
